# Most compounds without a hit are left out; they make up all but 1.4% or so of the library.
# eLon inh: inhibits E. coli Lon protease; purified E. coli Lon protease, fluorescence polarization; inhibition, % at 7.94 µM; hit rate 0.42% among 360,000; in the data active = inhibition above about 13%, passing the limit was not always enough;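 note: 0% = enzyme with probe and DMSO and 100% = no enzyme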
# Target sequence (P0A9M0 whole entry, looked up): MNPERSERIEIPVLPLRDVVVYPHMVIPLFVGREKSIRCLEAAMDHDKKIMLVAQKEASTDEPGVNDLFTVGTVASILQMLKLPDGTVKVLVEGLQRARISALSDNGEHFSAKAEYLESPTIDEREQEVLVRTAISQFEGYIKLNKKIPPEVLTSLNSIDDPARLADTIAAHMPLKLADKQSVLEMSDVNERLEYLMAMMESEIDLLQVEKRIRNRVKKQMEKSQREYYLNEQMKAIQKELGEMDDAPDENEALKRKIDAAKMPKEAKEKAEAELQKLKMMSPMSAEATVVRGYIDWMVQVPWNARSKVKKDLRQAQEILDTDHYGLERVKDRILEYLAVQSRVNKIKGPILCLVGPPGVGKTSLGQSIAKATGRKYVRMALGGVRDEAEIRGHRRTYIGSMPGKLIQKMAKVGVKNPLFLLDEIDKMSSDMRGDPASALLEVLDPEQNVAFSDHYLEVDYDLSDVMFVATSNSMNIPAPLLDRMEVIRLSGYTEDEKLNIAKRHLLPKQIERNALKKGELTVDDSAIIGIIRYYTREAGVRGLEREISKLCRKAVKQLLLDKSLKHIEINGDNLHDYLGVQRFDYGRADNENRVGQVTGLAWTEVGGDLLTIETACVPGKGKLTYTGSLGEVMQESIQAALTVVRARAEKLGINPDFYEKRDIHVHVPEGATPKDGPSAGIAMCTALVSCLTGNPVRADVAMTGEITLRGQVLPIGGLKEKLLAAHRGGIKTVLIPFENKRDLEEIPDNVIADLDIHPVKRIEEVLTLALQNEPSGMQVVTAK
# GLD-1 RNA inh: GLD-1-TGE RNA interaction inhibition (C. elegans); Q17339; purified GLD-1 + fluorescein TGE RNA, fluorescence polarization; inhibition, % at 5.96 µM; hit rate 0.44% among 320,000;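 active = percent inhibition above a per-plate cutoff, the plate mean of test compounds plus 3 SD, cut at about 30% in these data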;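 note: 0% = DMSO wells with GLD-1 and probe and 100% = wells lacking GLD-1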
# MEX-5 binding: C. elegans MEX-5 TCR-2 RNA binding activity; Q9XUB2; MEX-5/FITC-TCR2 RNA binding, fluorescence polarization; active compounds read low; activity score (negative = inhibition of binding), % at 10 µM; hit rate 0.38% among 300,000; AID 1832;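 active = inhibition past about -25% in most replicates, and total fluorescence under double the plate's negative control median, limit read from the data; inconclusive = replicates evenly split on the limit, or fluorescence at least double controls; inactive = too little inhibition in most replicates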;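 note: 0% = DMSO and -100% = 5 µM competing unlabeled TCR2 RNA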
# BCLXL inh: Bcl-xL (human) inhibition. hit rate 0.7% among 320,000. Q07817. inhibition, % at 10.9 µM. GST-Bcl-xL / FITC-Bim BH3 peptide fluorescence polarization;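 active = inhibition above the mean of all tested compounds plus 3 SD, cutoff set per campaign, cut at about 30% in these data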;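 note: 0% = DMSO wells and 100% = unlabeled Bim-BH3 peptide competitor; inhibitors lower millipolarization by displacing the labeled peptide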
# MCL1 BIM primary: disrupts human MCL1 binding to BIM-BH3 peptide; hit rate 0.68% among 320,000; inhibition, % at 10.9 µM; Q07820; GST-MCL1 / FITC-Bim-BH3 fluorescence polarization; AID 2057;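 active = inhibition above the mean inhibition of all tested compounds plus 3 SD, set per campaign, cut at about 40% in these data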;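 note: 0% = DMSO wells and 100% = unlabeled Bim-BH3 peptide control; higher means more loss of mP so more displacement of Bim peptide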
# Bcl-xL conf: Bcl-xL (human) inhibition, MCL1 counter-screen confirmation; shares compounds with MCL1 BIM primary; hit rate 54% among 1,700; AID 2166; GST-Bcl-xL / FITC-Bim BH3 peptide FP binding; inhibition, % at 10.9 µM;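 active = inhibition above a cutoff equal to the mean inhibition of all tested compounds plus 3 SD, cut at about 30% in these data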;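 note: 0% = DMSO wells and 100% = unlabeled Bim BH3 control peptide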
# MCL1 BIM confirm: MCL1-BIM-BH3 interaction inhibition, confirmation | shares compounds with MCL1 BIM primary | GST-MCL1 / FITC-Bim-BH3 fluorescence polarization | inhibition, % at 10.9 µM | hit rate 61% among 1,700;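 active = inhibition above the average of all tested compounds plus 3 SD, cut at about 40% in these data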;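 note: 0% = DMSO wells and 100% = unlabeled Bim-BH3 control peptide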
# Starred values were filed as active, the others as inactive; ? = inconclusive; / = not tested or not shown; + = active, no number.
SMILES,eLon inh,GLD-1 RNA inh,MEX-5 binding,BCLXL inh,MCL1 BIM primary,Bcl-xL conf,MCL1 BIM confirm
CCCNc1c(F)c(F)c2c(C)c3ccccc3nc2c1F,60*,83*,-29*,114*,125*,106*,123*
CCCCn1c(N)c(N(CCOC)C(=O)C2CCN(c3ncnc4sc(C)c(C)c34)CC2)c(=O)[nH]c1=O,-1,3,3,-6,-16,/,/
CC(=O)Nc1ccc(NC(=O)CCn2c(=S)oc3ccccc32)cc1,3,1,0,-5,2,/,/
CN1CCN(C2=Nc3c(Cl)cc(Cl)c4cccc2c34)CC1,12,40*,-7,75*,80*,82*,110*
Cc1nc2c([nH]1)C1(CCN(Cc3ccccc3)CC1)C(C#N)=C(N)O2,10,93*,/,163*,+,32*,46*
Cc1ccc(-c2ccc(/C=C(\C#N)C(N)=S)n2C)cc1,-23,-33,/,67*,68*,9,4
O=C1/C(=C/c2ccco2)SC(=S)N1C1CCS(=O)(=O)C1 (stereo unspecified),4,18,-1,30,67*,14,18
O=C(c1ccccc1)c1nn(-c2ccccc2)c(=O)cc1C(F)(F)F,-3,-2,2,8,-3,/,/
COCCn1c(SCC(=O)Nc2ccc(F)cc2)nc2c(c1=O)SCC2,-2,/,/,/,/,/,/
O=C1NC(=O)[C@@H]2C3c4ccccc4C=CN3[C@H](C(=O)c3cccs3)[C@H]12 (stereo partly specified),/,102*,-53*,123*,124*,61*,87*
CCCn1nc(NC(=O)CC(C)C)c2cc3cccc(C)c3nc21,-3,-4,-2,-2,-6,/,/
O=c1cc2oc3cc(O)c(O)cc3c(-c3ccccc3[N+](=O)[O-])c-2cc1O,3,8,-11,31*,87*,62*,104*
c1coc(Cn2nnnc2CN2CCN(C3CCCC3)CC2)c1,-1,5,-1,5,40*,6,2
CC1=C/C(=C/N(C)c2ccccc2)C(=O)S1,-5,11,-9,29,41*,27,26
CC1CC(C)CN(C(=O)COC(=O)c2ccc3c(c2)OCO3)C1 (stereo unspecified),-7,5,/,2,46*,-1,6
O=C(Cc1cccs1)Nc1nnc(Cc2ccccc2)s1,-34,-10,2,4,54*,8,44*
CC(=O)Nc1ccc(NC(=O)C(C)OC(=O)C2CCCCC2)cc1 (stereo unspecified),17,21,/,18,151*,2,9
CC(=O)OC[C@@H]1CN(Cc2cccc(C(F)(F)F)c2)C[C@H](n2cnc3c(NCc4ccco4)ncnc32)O1,-3,/,/,/,/,/,/
Oc1oc(-c2ccc(Br)cc2)nc1/C=N/c1ccccn1,-2,2,-2,3,69*,5,4
Cn1c(N)c(C(=O)CSc2nc(C3CC3)n(-c3ccccc3)n2)c(=O)[nH]c1=O,1,-4,/,10,69*,-12,-14
CC(C)C(=O)N1CCC1(C)C(=O)Nc1cccc(Oc2ccccc2)c1 (stereo unspecified),-1,/,/,/,/,/,/
Cc1cc(NC(=O)c2cc(-c3ccccc3)on2)no1,-6,5,-1,-1,-6,/,/
O=C(CCN1C(=O)/C(=C\c2ccco2)SC1=S)Nc1ccc(C(=O)O)c(O)c1,-32,0,?,31*,64*,14,23
CC(=O)Nc1cc(-c2cccc(C(=O)NCCN(C)C)c2)cn2c(-c3ccc(C(C)=O)cc3)cnc12,-8,/,/,/,/,/,/
Cc1ccccc1N1CCN(C2=NC(=O)/C(=C\c3cccs3)S2)CC1,-2,4,-1,8,46*,11,22
SMILES,eLon inh,GLD-1 RNA inh,MEX-5 binding,BCLXL inh,MCL1 BIM primary,Bcl-xL conf,MCL1 BIM confirm
Cc1c(NS(=O)(=O)c2cc(C(=O)NCCN(C)C)ccc2Cl)c(=O)n(-c2ccccc2)n1C,-7,-7,2,17,75*,7,11
CCNC(=O)C1(C)CCCN1C(=O)c1c(F)cccc1F (stereo unspecified),0,/,/,/,/,/,/
CN(C)CCn1nnnc1SCC1=C(C(=O)O)N2C(=O)[C@@H](NC(=O)Cc3csc(N)n3)[C@H]2SC1,-3,19,/,37*,51*,28,36
O=C(COC(=O)c1ccc2ncsc2c1)Nc1cc([N+](=O)[O-])ccc1Cl,-22,-3,/,-8,42*,-6,-18
CC1(c2nnnn2-c2ccc3c(c2)OCCO3)CCC(=O)N1CC(F)(F)F (stereo unspecified),3,/,/,/,/,/,/
CCC1OC(C)Cc2[nH][nH]c(=O)c21 (stereo unspecified),-2,/,/,/,/,/,/
CN1CCN(C2=Nc3cc(Cl)ccc3Nc3ccccc32)CC1,-1,0,0,2,-1,/,/
CC1(OC(=O)c2ccc(Cl)nc2)C(=O)C=C2C=C(c3ccsc3)OC=C2C1=O (stereo unspecified),/,29,-22,23,32,/,/
COc1ccc(/C=N/NC(=O)COc2ccc3ccccc3c2)c(C(=O)O)c1OC,3,7,0,0,-2,/,/
COC(=O)C1=C(C)NC(=O)CC1c1ccccc1 (stereo unspecified),-1,-2,0,6,8,/,/
O=C(CN1C(=O)COc2ccccc21)NCCN1CCOCC1,-2,5,0,3,-7,/,/
COc1ccc(/C=C/C(=O)NC(=S)Nc2cc([N+](=O)[O-])ccc2O)cc1OC,5,0,0,7,41*,15,28
CCOC(=O)C1=C(N)n2c(s/c(=C/c3ccco3)c2=O)=C(C(=O)OC)C1c1ccco1 (stereo unspecified),-8,4,-2,7,2,/,/
O=C(CCN1C(=O)/C(=C/c2ccco2)SC1=S)Nc1ccc(C(=O)O)c(O)c1,-27,-5,-20,25,65*,32*,54*
O=C(Cc1ccccc1)NC1CCCCC1,-1,/,/,/,/,/,/
O=C1c2ccccc2-c2onc3ccc(Oc4ccccc4)c1c23,-19,37*,-15,63*,61*,20,25
COc1ccccc1NC(=O)CC(NC1CCCCC1)C(=O)O (stereo unspecified),-6,-1,0,0,62*,-16,-18
O=[N+]([O-])c1c(Nc2ccc(O)cc2)cc(Cl)c2nonc12,0,-2,-8,16,20,/,/
CNc1ccc(Br)cc(C(=O)/C=C/c2ccc3c(c2)OCO3)c1=O,-15,15,-3,27,49*,-4,-20
CCCc1cc(=O)oc2c3c(c(Cl)cc12)OCN(CCCO)C3,/,48*,-2,76*,89*,55*,82*

# From PubChem
